Measured values from PubChem BioAssay (NCATS).
Records with an inconclusive call do not appear. Calls of active or inactive are those of the source. Calls come from the whole dose curve; as a rule, active = well fitted inhibition curve with a large enough effect; inconclusive = small, poorly fitted or top-dose-only effect; inactive = no such curve, though single readings can be large or run the other way.
Potency is the fitted concentration of half-maximal effect.

Experiment: Primary fluorescence-based thiol-reactive (MSTI) qHTS assay for identification of artifact compounds. (AID 1845221); note: nearly all actives have a fitted effect of over 65% in size;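 for activity change, negative = thiol reactive: thiol-reactive compounds lower the probe fluorescence signal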
Details: MSTI thiol-reactivity probe, 1 h; series mostly up to 53.8 µM; activity change, negative = thiol reactive: at the top concentration
Outline: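 One-hour, room-temperature, dark incubation of compound with 4 uM MSTI in PBS (pH 7.4, 2% DMSO) precedes a fluorescence read at 525 nm excitation, 598 nm emission; Hill-equation fitting yields concentration-response values.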
For O=C(/C=C/c1ccc(O)cc1)OCC1OC(O)C(OC2OC(CO)C(O)C(O)C2O)C(O)C1O (stereo unspecified), the “activity change, negative = thiol reactive” value (from here on “activity change”) was -12.4% [at 25.6 µM] (inactive).
With Cc1onc(-c2c(Cl)cccc2Cl)c1CC(=O)NCc1ccc(OCC(F)(F)F)nc1 the “activity change” value was 109% (inactive).
In the case of CC1(C)CC[C@]2(C(=O)O[C@@H]3O[C@H](CO)[C@@H](O)[C@H](O)[C@H]3O)CC[C@]3(C)C(=CCC4[C@@]5(C)C[C@H](O)[C@H](O[C@@H]6O[C@H](C(=O)O)[C@@H](O)[C@H](O)[C@H]6O)[C@@](C)(CO)C5CC[C@]43C)C2C1 (stereo partly specified), the activity change, negative = thiol reactive is reported as 8.46% [at 11.5 µM] (inactive).
In the case of CC(=O)O[C@@H]1[C@H](O[C@@H]2O[C@H](CO)[C@@H](O)[C@H](O)[C@H]2O)[C@@H](O[C@@H]2O[C@@H](C)[C@H](O)[C@@H](O[C@@H]3O[C@H](CO)[C@@H](O)[C@H](O)[C@H]3O)[C@H]2O)[C@H](OC(=O)[C@]23CCC(C)(C)C[C@H]2C2=CCC4[C@@]5(C)C[C@H](O)[C@H](O[C@@H]6O[C@H](C(=O)O)[C@@H](O)[C@H](O)[C@H]6O)[C@@](C)(C(=O)O)C5CC[C@@]4(C)[C@]2(C)CC3)O[C@@H]1C (stereo partly specified), the activity change, negative = thiol reactive is reported as 244% [at 11.5 µM] (inactive).
With COc1ccc(CCC(=O)c2c(O)cc(O[C@@H]3O[C@H](CO)[C@@H](O)[C@H](O)[C@H]3O[C@@H]3O[C@@H](C)[C@H](O)[C@@H](O)[C@H]3O)cc2O)cc1O the “activity change” value was 34.2% (inactive).
In the case of O=C(/C=C/c1ccc(O)c(O)c1)O[C@H]1[C@H](OC2CCCCC2O)O[C@H](CO)[C@@H](O)[C@@H]1O (stereo partly specified), the Potency is reported as 2.07 µM (active).
With CC(C)=CCC[C@](C)(O[C@@H]1O[C@H](CO)[C@@H](O)[C@H](O)[C@H]1O)[C@H]1CC[C@]2(C)[C@@H]1[C@H](O)CC1[C@@]3(C)CC[C@H](O)C(C)(C)C3[C@@H](O[C@@H]3O[C@H](CO)[C@@H](O)[C@H](O)[C@H]3O[C@@H]3O[C@@H](C)[C@H](O)[C@@H](O)[C@H]3O)C[C@]12C (stereo partly specified) the activity change, negative = thiol reactive was 209% [at 11.5 µM] (inactive).
For C/C(=C\CC[C@H](CO)[C@@H]1CC[C@]2(C)C3=C(CC[C@@]12C)[C@@]1(C)CCC(=O)C(C)(C)C1CC3)C(=O)O (stereo partly specified), the “activity change” value was 72.2% [at 25.6 µM] (inactive).
For C/C=C(\C)C(=O)OC[C@H]1O[C@@H](O[C@H]2[C@@H](O[C@H]3O[C@H](CO)[C@@H](O)[C@H](O)[C@H]3O[C@@H]3O[C@H](CO)[C@@H](O)[C@H](O)[C@H]3O)O[C@H](COC(=O)/C(C)=C/C)[C@@H](O)[C@@H]2O)[C@H](O)[C@@H](O)[C@@H]1O, the activity change, negative = thiol reactive was -18.3% [at 11.5 µM] (inactive).
In the case of C=C1CC[C@@]2(OC1)O[C@H]1CC3C4CC=C5C[C@@H](O[C@@H]6O[C@@H](C)[C@H](O)[C@@H](O)[C@H]6O)C[C@@H](O[C@@H]6O[C@H](C)[C@H](O)[C@H](O)[C@H]6O[C@@H]6O[C@@H](C)[C@H](O)[C@@H](O)[C@H]6O)[C@]5(C)C4CC[C@]3(C)[C@H]1[C@@H]2C (stereo partly specified), the activity change, negative = thiol reactive is reported as 170% [at 11.5 µM] (inactive).
For C=C1CC[C@@]2(OC1)O[C@H]1CC3[C@@H]4CC=C5C[C@@H](O)C[C@@H](O[C@@H]6OC[C@H](O)[C@H](O)[C@H]6O[C@@H]6O[C@@H](C)[C@H](O)[C@@H](O)[C@H]6O)[C@]5(C)C4CC[C@]3(C)[C@H]1[C@@H]2C (stereo partly specified), the “activity change” value was 145% [at 25.6 µM] (inactive).
For COC(=O)C[C@@H]1C(C(=O)O)=CO[C@@H](O[C@@H]2O[C@H](CO)[C@@H](O)[C@H](O)[C@H]2O)/C1=C\COC(=O)/C=C/c1ccc(O)c(OC)c1, the “activity change” value was -3.69% [at 25.6 µM] (inactive).
For CC1CCC2(C)CCC3(C)C(=CCC4C5(C)CCC(O)C(C)(C(=O)O)C5CCC43C)C2C1C (stereo unspecified), the “activity change” value was 33.9% [at 25.6 µM] (inactive).
For COc1c2c(c(C)c3c1C(=O)OC3)OC1(C)CC(O)C34OC(O)(CCC3(C)C1C2)OC4(C)C (stereo unspecified), the “activity change” value was 56.1% [at 25.6 µM] (inactive).
In the case of C/C(=C\CCC(C)CCO)C(=O)OC[C@H]1O[C@@H](O[C@@H]2OC=C(C(=O)O)[C@H]3CC[C@](C)(O)[C@@H]23)C(O)[C@@H](O)C1O (stereo partly specified), the Potency is reported as 2.32 µM (active).
In the case of CCN(CCN(C)C)C(=O)CNCc1cc(C(N)=O)ccn1, the “activity change” value is reported as -0.962% (inactive).
In the case of C=C(COC(=O)CC(C)C)C1Cc2cc(C(C)=O)ccc2O1 (stereo unspecified), the “activity change” value is reported as -7.52% (inactive).
For CNc1nc(Cc2ccccc2)nc2c1CCNC[C@@H]2C, the “activity change” value was 23.2% (inactive).
For CCC(C)/C=C(C)/C=C/C(=O)C1CCC(O)C(C)(O)C1=O (stereo unspecified), the Potency was 23.8 µM (active).
In the case of C=C(COC(=O)C(C)C)C1Oc2cc(C(C)=O)ccc2C1OC(=O)C(C)C (stereo unspecified), the “activity change” value is reported as 25.3% (inactive).
For CC1(C)CC[C@]2(C(=O)O[C@@H]3O[C@H](CO)[C@@H](O)[C@H](O)[C@H]3O)[C@H](O)C[C@]3(C)C(=CCC4[C@@]5(C)CC[C@H](O[C@@H]6OC[C@@H](O)[C@H](O)[C@H]6O)[C@@](C)(C(=O)O)C5CC[C@]43C)[C@@H]2C1 (stereo partly specified), the “activity change” value was 310% [at 25.6 µM] (inactive).
